Pf growth 48h – P. falciparum growth inhibition at 48 hours (one generation). Potency, µM (titrated, usually from 28.7 µM), for inactives: at the highest dose activity change, negative = inhibition, actives largely listed as inhibitors. AID 504832. P. falciparum luciferase growth in erythrocytes, 48 h. hit rate 5.9% among 310,000
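First compound was added to culture medium, then infected red cells at 0.1% parasitemia and 2% hematocrit (final). After incubation at 37 C under 5% CO2, luciferase detection reagent was dispensed and light output recorded.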
AMA1 RON2 block – disrupts binding of P. falciparum AMA1 to RON2; AlphaScreen AMA1-biotinylated RON2 peptide binding; Potency, µM (top dose mostly 58.2 µM), for inactives: top-dose activity change, negative = inhibition, usual class: inhibitors; hit rate 0.2% among 360,000; AID 720542;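 further: 0% = vehicle wells and -100% = peptide control; nearly all actives have a fitted effect of over 45% in size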
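AMA1 (3D7) with his tag at 25 nM final met compounds first, then biotinylated RON2 peptide at 25 nM; detection used donor plus acceptor beads, 10 µg/mL apiece, read by AlphaScreen after 30 min at room temperature.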
HCV inh – blocks hepatitis C virus | AID 651820 | Potency, µM (doses to about 41.8 µM), for the others: top-dose activity change, negative = inhibition, usual class: inhibitors | hit rate 3.4% among 340,000 | Huh7.5.1 HCVcc-Cre infection, luciferase reporter, 44 h
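Cells seeded at 1,000/well and cultured 4 h, then compounds added followed by HCVcc-Cre virus (~0.5 moi). After 44 h further culture, luciferase substrate was added, plates held 15 min at room temperature, and luminescence read for 15 sec.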
Pf growth 96h – P. falciparum growth inhibition at 96 hours | P. falciparum luciferase reporter growth, 96 h | Potency, µM (highest dose often 28.7 µM), without a hit: at the highest dose activity change, negative = inhibition, hits mostly inhibitors | hit rate 6.9% among 320,000 | AID 504834
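Two-generation exposure (96 h) targets delayed-death phenotype. Reporter parasites carrying integrated firefly luciferase, in red cells at 2% hematocrit and 0.05% parasitemia final, kept at 37 C, 5% CO2; luminescence loss indicates inhibition.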
Starred values were filed as active, the others as inactive; [ ] = dose if it differs, or a comment. The list is not random: actives were taken first. Their share in the collection is about 11%. The call rests on the fitted dose curve; in most records, active means well fitted curve in the direction sought with a large enough effect; inconclusive means small, poorly fitted or top-dose-only effect, or another doubt; inactive means no such curve, though single readings can be large; an effect the other way counts as inactive or inconclusive. Unless noted, on the % scale 0 is the no-effect control and ±100 the full control effect; potency means the concentration at half of the fitted maximal effect.

CCC(C)Nc1cc(C)c(C#N)c2nc3ccccc3n12 (stereo not given) was read as Pf growth 48h -6.2%[0.00184 µM], AMA1 RON2 block 10.4%, HCV inh inconclusive and Pf growth 96h -0.8%.
O=C(NCCc1ccc(Cl)cc1)c1ccc(S(=O)(=O)N2CCCC2)cc1 was read as Pf growth 48h inconclusive, AMA1 RON2 block 0.0%, HCV inh inconclusive and Pf growth 96h inconclusive.
CCOc1ccc(CNC(=O)C(C)n2ccc3cc(S(=O)(=O)N4CCCC4)ccc32)cc1 (stereo not given) was read as Pf growth 48h inconclusive, AMA1 RON2 block 0.0%, HCV inh inconclusive and Pf growth 96h inconclusive.
For Cc1c(Br)cccc1NC(=O)C1(C)CCN1Cc1ccc(OC(C)C)cc1 (stereo not given) the results were AMA1 RON2 block 4.0%.
`C=CCOC(=O)C1=C[C@@H](C2CCCCC2)C[C@@H](OCc2ccc(CO)cc2)O1` gave Pf growth 48h inconclusive, AMA1 RON2 block 3.7%, HCV inh 4.7% and Pf growth 96h inconclusive.
COc1cc2c3c(c1)C(C)=CC(C)(C)N3C(=O)C2=O was read as Pf growth 48h -11.3%, AMA1 RON2 block inconclusive, HCV inh -10.0% and Pf growth 96h 32.8%.
Screening O=C(NCCN1CCCCC1)Nc1ccc(Br)cc1 returned Pf growth 48h inconclusive, AMA1 RON2 block -7.9%, HCV inh inconclusive and Pf growth 96h 1.9%.
O=C1CC(=O)Nc2cc(S(=O)(=O)N3CCOc4ccc(Cl)cc43)ccc2N1 was read as Pf growth 48h 29.8%, AMA1 RON2 block -8.3%, HCV inh -4.9% and Pf growth 96h inconclusive.
CCN1C(=O)C(CC(=O)Nc2ccccc2)S/C1=N\c1ccccn1 (stereo not given) was read as Pf growth 48h 43.2%, AMA1 RON2 block 1.6%, HCV inh -14.8% and Pf growth 96h 22.2%.
`O=C(Nc1ccncc1)Nc1ccc(Cl)cc1Cl` gave Pf growth 48h 1.65µM*, AMA1 RON2 block 5.4%, HCV inh inconclusive and Pf growth 96h -4.2%.
For O=C(CCNS(=O)(=O)c1cccc2nsnc12)NCCC1=CCCCC1 the results were Pf growth 48h -9.7%, AMA1 RON2 block 11.2%, HCV inh inconclusive and Pf growth 96h 1.7%.
For O=C1SCCN1N=Cc1ccc([N+](=O)[O-])o1 the results were AMA1 RON2 block 0.5% and HCV inh 22.4µM*.
Screening O=C(NCCCN1CCCC1=O)c1cccc(NS(=O)(=O)c2ccccc2)c1 returned Pf growth 48h 2.5%, AMA1 RON2 block -6.1%, HCV inh 8.8% and Pf growth 96h inconclusive.
For Nc1ccc(-n2c(N)c(C(=O)NCc3ccc4c(c3)OCO4)c3nc4ccccc4nc32)cc1 the results were AMA1 RON2 block 28.1% and HCV inh 2.51µM*.
COc1ccc(C(=O)N(c2ccccc2)c2nccc3ccccc23)cc1OC was read as AMA1 RON2 block 6.0% and HCV inh 1.78µM*.
`CC(C(=O)N1CCN(c2ccccc2)CC1)c1ccc([N+](=O)[O-])cc1` (stereo not given) gave Pf growth 48h -6.0%, AMA1 RON2 block 0.0%, HCV inh 4.0% and Pf growth 96h 13.1µM*.
Screening O=C(CSc1nnc(Cc2cc(=O)[nH]c(=O)[nH]2)n1-c1ccc(Cl)cc1)N1CCc2ccccc21 returned Pf growth 48h 2.94µM* and Pf growth 96h inconclusive.
`CCCCCCCNC1=CC(=O)CC(c2ccco2)C1` (stereo not given) gave Pf growth 48h 2.33µM*, AMA1 RON2 block -21.7%, HCV inh -13.6% and Pf growth 96h 10.4µM*.
CN1CCN(C(=O)C2=C[C@@H](c3ccc4c(c3)OCO4)C[C@@H](OCc3ccc(CO)cc3)O2)CC1 was read as Pf growth 48h -11.6%, AMA1 RON2 block 18.6%, HCV inh -7.0% and Pf growth 96h -16.1%.
CCc1ccc(OCCNc2cc(N3CCNC(C)C3)ccc2[N+](=O)[O-])cc1 (stereo not given) was read as Pf growth 48h 4.65µM*, AMA1 RON2 block -28.0%, HCV inh 14.1µM* and Pf growth 96h inconclusive.
`O=C(CN(C(=O)c1cccc([N+](=O)[O-])c1)C1CCCCC1)Nc1ccc(Cl)c([N+](=O)[O-])c1` gave Pf growth 48h 1.85µM*, AMA1 RON2 block 9.5%, HCV inh inconclusive and Pf growth 96h inconclusive.
O=C(/C=C/c1ccccc1Cl)Nc1cccc(S(=O)(=O)NC2=NCCCCC2)c1 was read as Pf growth 48h 0.0%, AMA1 RON2 block 33.2%, HCV inh inconclusive and Pf growth 96h inconclusive.
Screening CC(C)NCCCCOc1ccc(Br)cc1Cl returned Pf growth 48h inconclusive, AMA1 RON2 block 11.0%, HCV inh 10µM* and Pf growth 96h 27.0%.
Screening CCOc1ccc(-c2noc(CCC(=O)O)n2)cc1 returned AMA1 RON2 block 1.8%, HCV inh -13.9% and Pf growth 96h 11.7µM*.
C[n+]1c2ccccc2nc2ccc(NCCO)cc21 was read as Pf growth 48h 0.117µM*, AMA1 RON2 block 20µM*, HCV inh 14.1µM* and Pf growth 96h 0.131µM*.
`COc1cccc(/C=C2\N=C(c3c(-c4ccccc4)noc3C)OC2=O)c1` gave Pf growth 48h 8.3%, AMA1 RON2 block -0.8%, HCV inh 0.7% and Pf growth 96h 23.7%.
Screening COc1ccc(S(=O)CC(=O)Nc2ccc(Cl)cc2Cl)cc1 (stereo not given) returned Pf growth 48h 13.3%, AMA1 RON2 block -0.4%, HCV inh -1.7% and Pf growth 96h 44.2%.
Screening COCCN(C(=O)COC(=O)c1ccc(Br)o1)c1c(N)n(Cc2ccccc2)c(=O)[nH]c1=O returned AMA1 RON2 block 14.6%.
Screening Cc1nnsc1S(=O)c1ccc(Cl)c(Cl)c1 (stereo not given) returned AMA1 RON2 block -5.0%, HCV inh -24.6% and Pf growth 96h 5.22µM*.
Screening O=c1c2ccccc2c(C=Nc2cccc(S(=O)(=O)NC3=NCCCCC3)c2)c(O)n1Cc1ccccc1 returned Pf growth 48h 1.65µM*, AMA1 RON2 block -12.0%, HCV inh -23.1% and Pf growth 96h inconclusive.
`O=C(Cc1ccc([N+](=O)[O-])cc1)N/N=C/c1ccc([N+](=O)[O-])o1` gave Pf growth 48h inconclusive, AMA1 RON2 block 10.2%, HCV inh 14.1µM* and Pf growth 96h inconclusive.
`CP(C)(=O)CCP(=O)(c1ccccc1)c1ccccc1` gave Pf growth 48h 16.5%, AMA1 RON2 block -11.9%, HCV inh 1.7% and Pf growth 96h 7.9%.
`COc1ccc(N2C(=O)c3cccc4c(N(C)CCO)ccc(c34)C2=O)cc1` gave Pf growth 48h 10.4µM*, AMA1 RON2 block -4.1%, HCV inh inconclusive and Pf growth 96h 21.6%.
